# PubChem BioAssay (EPA / NIEHS)
# The source made the active and inactive calls. The calls were made as follows: active = hit-call score of the fitted dose curve at least 0.9, where 1 is the maximum; inactive = score below 0.9.
# Key:
# [1] = ATG_GLI_CIS: Attagene CIS-FACTORIAL HepG2 Assay for human Zinc Finger Protein GLI1 (AID 2282945); conditions: HepG2, Attagene cis-factorial reporter mRNA, GLI element; actives raise or lower the signal
# Procedure, shortened: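 Bidirectional curve fits relative to DMSO, using reporter mRNA levels from RT-PCR plus capillary electrophoresis. Cells were HepG2 transiently carrying cis-regulated reporter constructs, harvested 24 h after dosing.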
# [2] = ATG_ISRE_CIS: Attagene CIS-FACTORIAL HepG2 Assay for human Interferon Regulatory Factor 1 (IRF1) binding to an Interferon-Stimulated Response Element (ISRE) (AID 2282948); conditions: HepG2 ISRE cis-reporter (Attagene), mRNA transcription readout; actives raise or lower the signal
# Procedure, shortened: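 HepG2 cells transiently transfected with multiplexed cis-promoter reporter units; after 24 h compound exposure, reporter mRNA quantified by RT-PCR, FAM labelling, HpaI digestion and capillary electrophoresis. Bidirectional fit versus DMSO baseline.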
# [3] = ATG_M_32_CIS: Attagene CIS-FACTORIAL HepG2 Assay for M32 Transcription Factor (Internal Marker) (AID 2282949); conditions: HepG2 Attagene cis-factorial M32 reporter, mRNA; actives raise or lower the signal;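 also: background control marker of the multiplexed CIS panel rather than a real target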
# Procedure, shortened: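 Following 24 h chemical exposure of HepG2 cells transiently expressing cis-promoter reporter constructs, reporter transcript levels were determined by RT-PCR with fluorescent labelling and capillary electrophoresis, then fitted bidirectionally against DMSO.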
# [4] = ATG_M_06_CIS: Attagene CIS-FACTORIAL HepG2 Assay for M06 Transcription Factor (Internal Marker) (AID 2282950); conditions: HepG2 Attagene CIS-FACTORIAL M06 internal marker reporter; actives raise or lower the signal
# Procedure, shortened: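 One of many multiplexed endpoints: HepG2 reporter mRNA after 24 h dosing, detected by RT-PCR and capillary electrophoresis fluorescence; gain or loss of signal analysed against DMSO.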
# [5] = biological target: Hypoxia-inducible factor 1-alpha (Homo sapiens) (UniProt Q16665); assay: ATG_HIF1a_CIS: Attagene CIS-FACTORIAL HepG2 Assay for human Hypoxia Inducible Factor 1 (HIF1A) (AID 2282951); conditions: HepG2 Attagene cis-factorial HIF1a reporter transcription; actives raise or lower the signal
# Sequence of Hypoxia-inducible factor 1-alpha (Homo sapiens) (Q16665 whole entry, looked up): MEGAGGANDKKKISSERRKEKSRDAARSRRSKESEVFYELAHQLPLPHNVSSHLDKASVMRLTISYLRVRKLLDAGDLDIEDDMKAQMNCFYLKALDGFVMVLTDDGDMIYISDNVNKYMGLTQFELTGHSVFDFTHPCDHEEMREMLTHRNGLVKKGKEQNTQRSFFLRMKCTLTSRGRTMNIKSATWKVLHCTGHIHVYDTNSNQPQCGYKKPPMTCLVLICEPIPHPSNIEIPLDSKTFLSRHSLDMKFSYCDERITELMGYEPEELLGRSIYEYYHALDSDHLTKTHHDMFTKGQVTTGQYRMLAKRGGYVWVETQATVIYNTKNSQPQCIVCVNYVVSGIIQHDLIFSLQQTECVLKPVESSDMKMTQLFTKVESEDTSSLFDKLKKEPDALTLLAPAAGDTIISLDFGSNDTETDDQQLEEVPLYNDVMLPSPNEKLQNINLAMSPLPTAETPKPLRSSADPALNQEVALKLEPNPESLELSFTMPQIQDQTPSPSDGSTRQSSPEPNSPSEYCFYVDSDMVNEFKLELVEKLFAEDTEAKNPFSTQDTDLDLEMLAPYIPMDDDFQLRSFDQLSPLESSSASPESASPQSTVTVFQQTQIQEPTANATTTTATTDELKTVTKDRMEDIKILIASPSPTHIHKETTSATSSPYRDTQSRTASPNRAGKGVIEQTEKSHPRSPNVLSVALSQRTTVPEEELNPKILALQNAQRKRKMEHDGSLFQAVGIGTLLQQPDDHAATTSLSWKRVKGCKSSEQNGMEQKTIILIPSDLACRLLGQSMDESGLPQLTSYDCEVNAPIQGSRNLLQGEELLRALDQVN
# Procedure, shortened: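 HepG2 cells transiently transfected with multiplexed cis-promoter reporter units; reporter mRNA read 24 h after dosing by RT-PCR, 6-FAM primer-extension labelling, HpaI digestion and capillary electrophoresis. Bidirectional fit versus DMSO baseline.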
# [6] = biological target: Hepatocyte nuclear factor 6 (Homo sapiens) (UniProt Q9UBC0); assay: ATG_HNF6_CIS: Attagene CIS-FACTORIAL HepG2 Assay for human Hepatocyte Nuclear Factor 6 (HNF6) (AID 2282952); conditions: HepG2 Attagene cis-factorial HNF6 reporter transcription; actives raise or lower the signal
# Sequence of Hepatocyte nuclear factor 6 (Homo sapiens) (Q9UBC0 whole entry, looked up, the tested form may be a part): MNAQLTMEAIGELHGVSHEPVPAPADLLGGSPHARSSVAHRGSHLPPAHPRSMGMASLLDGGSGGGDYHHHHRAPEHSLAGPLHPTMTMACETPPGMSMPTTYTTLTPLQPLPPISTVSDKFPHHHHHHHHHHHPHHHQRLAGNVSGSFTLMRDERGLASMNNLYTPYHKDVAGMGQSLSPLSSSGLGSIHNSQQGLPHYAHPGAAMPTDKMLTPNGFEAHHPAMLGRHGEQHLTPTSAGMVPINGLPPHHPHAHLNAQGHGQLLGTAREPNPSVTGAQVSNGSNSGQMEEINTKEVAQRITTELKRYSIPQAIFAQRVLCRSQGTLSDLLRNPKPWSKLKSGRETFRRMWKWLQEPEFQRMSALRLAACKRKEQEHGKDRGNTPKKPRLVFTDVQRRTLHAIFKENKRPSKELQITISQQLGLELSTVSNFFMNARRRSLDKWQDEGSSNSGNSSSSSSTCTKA
# Procedure, shortened: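 HepG2 cells transiently transfected with cis-element-driven multiplexed reporter units measuring endogenous transcription factor activity. After 24 h exposure, reporter mRNA quantified by RT-PCR, FAM-labelled fragments and capillary electrophoresis; bidirectional fitting versus DMSO.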
# [7] = biological target: Heat shock factor protein 1 (Homo sapiens) (UniProt Q00613); assay: ATG_HSE_CIS: Attagene CIS-FACTORIAL HepG2 Assay for human Heat Shock Transcription Factor 1 (HSE) (AID 2282953); conditions: HepG2 HSE cis-reporter, Attagene RNA transcription; actives raise or lower the signal
# Sequence of Heat shock factor protein 1 (Homo sapiens) (Q00613 whole entry, looked up): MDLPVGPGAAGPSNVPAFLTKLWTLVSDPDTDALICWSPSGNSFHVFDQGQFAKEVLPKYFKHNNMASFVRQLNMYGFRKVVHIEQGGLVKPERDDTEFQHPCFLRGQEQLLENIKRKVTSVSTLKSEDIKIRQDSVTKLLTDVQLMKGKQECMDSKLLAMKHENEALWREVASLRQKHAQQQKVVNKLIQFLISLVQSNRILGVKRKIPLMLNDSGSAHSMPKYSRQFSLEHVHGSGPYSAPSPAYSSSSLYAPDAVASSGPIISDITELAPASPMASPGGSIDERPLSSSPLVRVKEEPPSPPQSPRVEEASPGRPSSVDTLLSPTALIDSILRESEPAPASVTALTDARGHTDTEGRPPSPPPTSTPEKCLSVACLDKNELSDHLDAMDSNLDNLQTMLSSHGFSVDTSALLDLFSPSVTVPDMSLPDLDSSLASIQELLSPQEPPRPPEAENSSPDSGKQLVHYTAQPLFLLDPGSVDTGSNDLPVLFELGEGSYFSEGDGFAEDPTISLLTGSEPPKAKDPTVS
# Procedure, shortened: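 Using HepG2 with transfected cis-driven reporter constructs, compound effects on endogenous factor activity are scored as reporter mRNA change at 24 h. Detection: RT-PCR, HpaI digestion, capillary electrophoresis; bidirectional fitting to DMSO.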
# [8] = ATG_MRE_CIS: Attagene CIS-FACTORIAL HepG2 Assay for human Metal Responsive Element (MRE) (AID 2282954); conditions: HepG2 MRE cis-reporter transcription, Attagene multiplex; actives raise or lower the signal
# Procedure, shortened: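 After a 24 h chemical exposure, transiently transfected HepG2 cells yield RNA whose reporter sequences are amplified, FAM-labelled and sized by capillary electrophoresis. Curves are fitted bidirectionally relative to DMSO.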
# [9] = biological target: Paired box protein Pax-6 (Homo sapiens) (UniProt P26367); assay: ATG_Pax6_CIS: Attagene CIS-FACTORIAL HepG2 Assay for human Paired Box 6 (PAX6) (AID 2282956); conditions: HepG2 CIS-FACTORIAL PAX6 reporter transcription, RNA readout; actives raise or lower the signal
# Sequence of Paired box protein Pax-6 (Homo sapiens) (P26367 whole entry, looked up): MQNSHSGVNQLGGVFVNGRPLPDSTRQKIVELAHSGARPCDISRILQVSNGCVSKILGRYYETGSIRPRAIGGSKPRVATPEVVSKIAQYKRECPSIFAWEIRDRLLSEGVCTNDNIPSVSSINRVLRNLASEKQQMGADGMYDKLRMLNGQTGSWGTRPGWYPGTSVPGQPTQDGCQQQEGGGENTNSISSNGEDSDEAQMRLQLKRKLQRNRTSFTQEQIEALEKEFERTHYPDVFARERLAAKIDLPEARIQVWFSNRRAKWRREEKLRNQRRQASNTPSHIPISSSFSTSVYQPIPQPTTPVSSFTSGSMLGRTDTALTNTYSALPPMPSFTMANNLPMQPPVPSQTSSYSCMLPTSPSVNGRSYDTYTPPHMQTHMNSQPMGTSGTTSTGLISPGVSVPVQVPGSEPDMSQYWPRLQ
# Procedure, shortened: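 HepG2 cells transiently transfected with multiplexed cis-promoter reporter units (endogenous TF activity) were dosed for 24 h. Reporter mRNA was quantified by RT-PCR, 6-FAM labeling, HpaI digestion and capillary electrophoresis; bidirectional fitting versus DMSO baseline.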
# [10] = ATG_PXRE_CIS: Attagene CIS-FACTORIAL HepG2 Assay for human Pregnane X Receptor Element (PXRE) (AID 2282957); conditions: HepG2 Attagene CIS-FACTORIAL PXRE reporter, mRNA; actives raise or lower the signal
# Procedure, shortened: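 HepG2 cells transiently transfected with cis-element-driven multiplexed reporter units; after 24 h chemical exposure, reporter mRNA measured by RT-PCR, 6-FAM labelling, HpaI digestion and capillary electrophoresis. Bidirectional fitting relative to DMSO.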
# [11] = ATG_PPRE_CIS: Attagene CIS-FACTORIAL HepG2 Assay for human Peroxisome Proliferator-activated Response Element (PPRE) (AID 2282958); conditions: HepG2 PPRE cis-element reporter, Attagene transcription factor profiling; actives raise or lower the signal
# Procedure, shortened: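 HepG2 cells transiently transfected with multiplexed cis-element reporter units measure endogenous transcription factor activity. After 24 h compound exposure, reporter mRNA is quantified by RT-PCR, 6-FAM labeling, HpaI digestion and capillary electrophoresis; bidirectional fits are made against DMSO baseline.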
# [12] = ATG_RORE_CIS: Attagene CIS-FACTORIAL HepG2 Assay for human RAR-related Orphan Receptor Element (RORE) (AID 2282959); conditions: HepG2 Attagene cis-factorial RORE reporter, mRNA; actives raise or lower the signal
# Procedure, shortened: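 HepG2 cells transiently transfected with multiple cis-element reporter transcription units, exposed to chemical for 24 h. Reporter mRNA quantified by RT-PCR, 6-FAM primer-extension labeling, HpaI digestion and capillary electrophoresis; bidirectional fit versus DMSO baseline.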
# [13] = ATG_Sox_CIS: Attagene CIS-FACTORIAL HepG2 Assay for human SRY-box transcription factor (SOX) (AID 2282960); conditions: HepG2 Attagene cis-factorial SOX reporter, mRNA; actives raise or lower the signal
# Procedure, shortened: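 HepG2 cells transiently transfected with cis-element-driven multiple reporter transcription units, dosed 24 h; reporter mRNA measured by RT-PCR, FAM labelling, HpaI digestion and capillary electrophoresis. Bidirectional fit versus DMSO baseline.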
# [14] = biological target: Transcription factor Sp1 (Homo sapiens) (UniProt P08047); assay: ATG_Sp1_CIS: Attagene CIS-FACTORIAL HepG2 Assay for human Specificity Protein 1 (Sp1) (AID 2282961); conditions: HepG2 Sp1 cis-reporter transcription, actives raise or lower the signal
# Sequence of Transcription factor Sp1 (Homo sapiens) (P08047 whole entry, looked up): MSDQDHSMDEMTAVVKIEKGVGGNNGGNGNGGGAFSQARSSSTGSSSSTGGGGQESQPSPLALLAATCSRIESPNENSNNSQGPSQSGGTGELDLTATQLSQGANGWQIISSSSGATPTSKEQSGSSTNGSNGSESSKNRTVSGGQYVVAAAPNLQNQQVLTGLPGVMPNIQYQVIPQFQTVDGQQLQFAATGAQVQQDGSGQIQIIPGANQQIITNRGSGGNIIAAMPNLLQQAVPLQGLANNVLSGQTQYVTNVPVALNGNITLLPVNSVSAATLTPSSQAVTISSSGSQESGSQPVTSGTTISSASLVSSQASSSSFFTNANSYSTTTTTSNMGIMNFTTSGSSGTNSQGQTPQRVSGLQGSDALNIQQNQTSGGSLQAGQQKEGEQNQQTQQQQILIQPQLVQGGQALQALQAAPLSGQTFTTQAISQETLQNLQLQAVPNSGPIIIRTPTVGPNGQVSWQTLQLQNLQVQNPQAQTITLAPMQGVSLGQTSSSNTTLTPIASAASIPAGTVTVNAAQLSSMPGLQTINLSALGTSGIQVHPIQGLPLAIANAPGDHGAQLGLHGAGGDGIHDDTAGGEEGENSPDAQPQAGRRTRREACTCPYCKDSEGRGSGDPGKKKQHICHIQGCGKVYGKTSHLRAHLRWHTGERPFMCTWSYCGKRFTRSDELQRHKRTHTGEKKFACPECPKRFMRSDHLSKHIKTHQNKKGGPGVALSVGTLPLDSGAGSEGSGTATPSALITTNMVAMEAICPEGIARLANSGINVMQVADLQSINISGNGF
# Procedure, shortened: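 HepG2 cells transiently transfected with multiple reporter transcription units driven by cis-regulatory elements; Sp1-responsive reporter mRNA measured 24 h after dosing by RT-PCR and capillary electrophoresis fluorescence, fitted bidirectionally against DMSO baseline.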
# [15] = ATG_SREBP_CIS: Attagene CIS-FACTORIAL HepG2 Assay for human Sterol Regulatory Element Binding (SREBP) (AID 2282962); conditions: HepG2 Attagene cis-factorial SREBP reporter, mRNA; actives raise or lower the signal
# Procedure, shortened: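 HepG2 cells transiently transfected with multiplexed cis-element reporter units report endogenous transcription factor activity. After 24 h of chemical exposure, reporter mRNA was quantified by RT-PCR, 6-FAM labelling, HpaI digestion and capillary electrophoresis; bidirectional fits used DMSO as baseline.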
# [16] = biological target: Signal transducer and activator of transcription 3 (Homo sapiens) (UniProt P40763); assay: ATG_STAT3_CIS: Attagene CIS-FACTORIAL HepG2 Assay for human Signal Transducer and Activator of Transcription 3 (STAT3) (AID 2282963); conditions: HepG2, Attagene cis-factorial STAT3 reporter transcription; actives raise or lower the signal
# Sequence of Signal transducer and activator of transcription 3 (Homo sapiens) (P40763 whole entry, looked up): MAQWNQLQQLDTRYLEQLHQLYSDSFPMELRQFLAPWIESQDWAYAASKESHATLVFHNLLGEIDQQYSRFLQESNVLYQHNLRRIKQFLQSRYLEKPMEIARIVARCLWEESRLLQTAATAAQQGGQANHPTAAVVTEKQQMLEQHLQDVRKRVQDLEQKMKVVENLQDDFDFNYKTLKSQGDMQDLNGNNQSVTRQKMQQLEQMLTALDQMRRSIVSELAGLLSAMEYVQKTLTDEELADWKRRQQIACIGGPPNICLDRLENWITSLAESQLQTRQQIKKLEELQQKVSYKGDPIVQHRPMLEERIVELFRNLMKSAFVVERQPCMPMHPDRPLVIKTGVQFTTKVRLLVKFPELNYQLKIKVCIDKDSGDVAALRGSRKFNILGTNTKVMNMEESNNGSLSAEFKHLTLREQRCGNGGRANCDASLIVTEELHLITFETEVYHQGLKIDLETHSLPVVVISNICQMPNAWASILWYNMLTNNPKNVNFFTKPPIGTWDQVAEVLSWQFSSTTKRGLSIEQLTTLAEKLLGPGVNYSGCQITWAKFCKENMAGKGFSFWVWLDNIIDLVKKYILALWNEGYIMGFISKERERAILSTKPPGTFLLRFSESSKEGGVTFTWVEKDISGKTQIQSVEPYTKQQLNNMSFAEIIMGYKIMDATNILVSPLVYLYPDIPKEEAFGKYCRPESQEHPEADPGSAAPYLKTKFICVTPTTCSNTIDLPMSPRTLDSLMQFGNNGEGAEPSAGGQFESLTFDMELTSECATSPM
# Procedure, shortened: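 After a 24 h compound incubation, total RNA from MRTU-transfected HepG2 cells was converted to cDNA and reporter sequences PCR-amplified, labelled and profiled by capillary electrophoresis. Gain and loss of signal were referenced to DMSO.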
# [17] = ATG_TA_CIS: Attagene CIS-FACTORIAL HepG2 Assay for human TA Basal Promoter (AID 2282964); conditions: HepG2 Attagene CIS-factorial TA basal promoter reporter; actives raise or lower the signal
# Procedure, shortened: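 Transient MRTU transfection of HepG2 preceded 24 h compound exposure. Reporter mRNA levels were then read by RT-PCR with capillary electrophoresis, and this background-control endpoint was fitted bidirectionally to DMSO.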
# [18] = ATG_PBREM_CIS: Attagene CIS-FACTORIAL HepG2 Assay for human Phenobarbital-responsive Enhancer Module (PBREM) (AID 2282955); conditions: HepG2 PBREM cis-reporter, Attagene multiplexed transcription; actives raise or lower the signal
# Procedure, shortened: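 HepG2 cells transiently transfected with multiple cis-regulated reporter transcription units; endogenous factor activity at the PBREM element measured as reporter mRNA 24 h after dosing, via RT-PCR and capillary electrophoresis of fluorescent fragments; bidirectional fitting versus DMSO.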
SMILES,outcome [1],outcome [2],outcome [3],outcome [4],outcome [5],outcome [6],outcome [7],outcome [8],outcome [9],AC50 [10],outcome [11],outcome [12],outcome [13],outcome [14],outcome [15],outcome [16],outcome [17],outcome [18],outcome [10]
CCCC(O)C(CC)CO (stereo not drawn),inactive,inactive,inactive,inactive,inactive,inactive,inactive,inactive,inactive,47.6 µM (active),inactive,inactive,inactive,inactive,inactive,inactive,inactive,,
CCCCCCCC1CCCC1=O (stereo not drawn),inactive,inactive,inactive,inactive,inactive,inactive,inactive,inactive,inactive,27.9 µM (active),inactive,inactive,,inactive,inactive,inactive,inactive,,
CCO[Si](CC)(OCC)OCC,inactive,inactive,inactive,inactive,inactive,inactive,inactive,inactive,inactive,2.33 µM (active),,inactive,inactive,inactive,inactive,inactive,inactive,inactive,
N#CCCNCCC#N,inactive,inactive,inactive,inactive,inactive,inactive,inactive,inactive,inactive,,inactive,,inactive,inactive,inactive,,inactive,inactive,inactive
CN(C)C,inactive,inactive,inactive,inactive,inactive,inactive,inactive,inactive,inactive,,,,inactive,inactive,inactive,,inactive,inactive,inactive
CC1=CC[C@@H]2C[C@H]1C2(C)C,inactive,inactive,inactive,inactive,inactive,inactive,inactive,inactive,inactive,,inactive,inactive,,inactive,inactive,inactive,inactive,,inactive
NS(=O)(=O)c1cc(C(=O)O)c(NCc2ccco2)cc1Cl,inactive,inactive,inactive,inactive,inactive,,inactive,inactive,inactive,,,inactive,inactive,inactive,inactive,inactive,inactive,,inactive
NNC(=O)OCc1ccccc1,inactive,inactive,inactive,inactive,,inactive,inactive,inactive,inactive,,inactive,inactive,inactive,inactive,inactive,inactive,inactive,inactive,inactive
CCC(=O)OC(C)(C)C1CC=C(C)CC1 (stereo not drawn),inactive,inactive,inactive,inactive,,inactive,inactive,inactive,inactive,27.4 µM (active),inactive,inactive,,inactive,inactive,,inactive,inactive,
C=CC(C)CCCC(C)(C)O (stereo not drawn),inactive,inactive,inactive,inactive,inactive,inactive,,inactive,inactive,,inactive,inactive,inactive,inactive,inactive,inactive,inactive,inactive,inactive
N#CCCCC(C#N)CCC#N (stereo not drawn),inactive,inactive,inactive,inactive,inactive,inactive,inactive,inactive,inactive,,inactive,,inactive,inactive,inactive,inactive,inactive,,inactive
CCCCCC1C(=O)CCC1CC(=O)OC (stereo not drawn),inactive,inactive,inactive,inactive,inactive,inactive,,inactive,inactive,,inactive,,inactive,inactive,inactive,inactive,inactive,,inactive
COc1ccccc1NC(=O)CC(C)=O,inactive,inactive,inactive,inactive,,inactive,inactive,inactive,inactive,34.2 µM (active),inactive,,inactive,inactive,inactive,inactive,inactive,inactive,
